Reference: PubChem BioAssay AID1159580 (chemical genetic matrix, 2015)
Out of some 5,500 compounds screened, about 2,000 (36%) were called active. Inconclusive results (about 18%) are left out. No stated cut-off is given here; in the data, active means normalized growth mostly below about 0.91 (no sharp cut-off); inconclusive means no clear call, values can overlap the other calls; inactive means mostly above about 0.92. The list shows a part of the results.

Experiment: chemical genetic growth profiling, strain panel (AID 1159580);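 further: tested at 20 µM; growth read once vehicle control cultures reached saturation at 30 °C; 1 = growth at the plate median or of vehicle wells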
Details: growth OD

Measured: normalized growth

OC(CCN1CCCC1)(c1ccccc1)C1CCCCC1 (centres undefined)
inactive: S. cerevisiae deletion strains, locus YJR043C, strain POL32, stronger effect = lower value 1.01 | S. cerevisiae deletion strains, locus YJR066W, strain TOR1, stronger effect = lower value 0.973 | S. cerevisiae deletion strains, locus YKL009W, strain mrt4, stronger effect = lower value 0.977 | S. cerevisiae deletion strains, locus YKL068W, stronger effect = lower value 0.985 | S. cerevisiae deletion strains, locus YKL085W, strain MDH1 (second series), stronger effect = lower value 0.977 | S. cerevisiae deletion strains, locus YKL085W, strain MDH1, stronger effect = lower value 0.977 | S. cerevisiae deletion strains, locus YKL160W, strain elf1, stronger effect = lower value 0.975 | S. cerevisiae deletion strains, locus YKL190W, strain CNB1, stronger effect = lower value 0.996 | S. cerevisiae deletion strains, locus YKR001C, strain vps1, stronger effect = lower value 0.985 | S. cerevisiae deletion strains, locus YKR026C, strain gcn3, stronger effect = lower value 0.986 | S. cerevisiae deletion strains, locus YKR091W, strain srl3, stronger effect = lower value 0.992 | S. cerevisiae deletion strains, locus YLL001W, strain dnm1, stronger effect = lower value 0.956 | S. cerevisiae deletion strains, locus YLL026W, stronger effect = lower value 0.974 | S. cerevisiae deletion strains, locus YLL041C, strain sdh2, stronger effect = lower value 0.988 | S. cerevisiae deletion strains, locus YLR027C, strain aat2, stronger effect = lower value 0.969 | S. cerevisiae deletion strains, locus YLR039C, strain RIC1, stronger effect = lower value 1.05 | S. cerevisiae deletion strains, locus YLR058C, strain SHM2, stronger effect = lower value 0.994 | S. cerevisiae deletion strains, locus YLR102C, strain apc9, stronger effect = lower value 0.972 | S. cerevisiae deletion strains, locus YLR113W, strain HOG1, stronger effect = lower value 1 | S. cerevisiae deletion strains, locus YLR221C, strain rsa3, stronger effect = lower value 0.995 | S. cerevisiae deletion strains, locus YLR258W, strain gsy2, stronger effect = lower value 1 | S. cerevisiae deletion strains, locus YLR262C, strain YPT6 (second series), stronger effect = lower value 0.998 | S. cerevisiae deletion strains, locus YLR262C, strain YPT6, stronger effect = lower value 1.07 | S. cerevisiae deletion strains, locus YLR268W, strain sec22, stronger effect = lower value 0.946 | S. cerevisiae deletion strains, locus YLR320W, strain mms22, stronger effect = lower value 0.968 | S. cerevisiae deletion strains, locus YLR330W, strain CHS5, stronger effect = lower value 0.992 | S. cerevisiae deletion strains, locus YLR342W, strain FKS1 (second series), stronger effect = lower value 0.992 | S. cerevisiae deletion strains, locus YLR342W, strain FKS1, stronger effect = lower value 0.963 | S. cerevisiae deletion strains, locus YLR357W, strain rsc2, stronger effect = lower value 0.973 | S. cerevisiae deletion strains, locus YLR370C, strain arc18, stronger effect = lower value 0.972 | S. cerevisiae deletion strains, locus YLR371W, strain rom2, stronger effect = lower value 0.958 | S. cerevisiae deletion strains, locus YLR384C, strain iki3, stronger effect = lower value 0.969 | S. cerevisiae deletion strains, locus YLR418C, strain cdc73, stronger effect = lower value 0.957 | S. cerevisiae deletion strains, locus YML016C, strain PPZ1, stronger effect = lower value 0.991 | S. cerevisiae deletion strains, locus YML032C, strain rad52, stronger effect = lower value 0.97 | S. cerevisiae deletion strains, locus YML120C, strain ndi1, stronger effect = lower value 0.972 | S. cerevisiae deletion strains, locus YML124C, strain tub3, stronger effect = lower value 0.983 | S. cerevisiae deletion strains, locus YMR058W, strain fet3, stronger effect = lower value 0.981 | S. cerevisiae deletion strains, locus YMR078C, strain ctf18, stronger effect = lower value 0.966 | S. cerevisiae deletion strains, locus YMR125W, strain sto1, stronger effect = lower value 1 | S. cerevisiae deletion strains, locus YMR129W, stronger effect = lower value 0.99 | S. cerevisiae deletion strains, locus YMR205C, strain PFK2, stronger effect = lower value 0.985 | S. cerevisiae deletion strains, locus YMR223W, strain ubp8, stronger effect = lower value 0.999 | S. cerevisiae deletion strains, locus YMR231W, strain pep5, stronger effect = lower value 1 | S. cerevisiae deletion strains, locus YMR263W, strain SAP30, stronger effect = lower value 1 | S. cerevisiae deletion strains, locus YMR307W, strain GAS1, stronger effect = lower value 0.991 | S. cerevisiae deletion strains, locus YNL067W, strain RPL9B, stronger effect = lower value 0.998 | S. cerevisiae deletion strains, locus YNL071W, strain lat1, stronger effect = lower value 1.01 | S. cerevisiae deletion strains, locus YNL128W, strain TEP1, stronger effect = lower value 0.982 | S. cerevisiae deletion strains, locus YNL183C, strain NPR1, stronger effect = lower value 0.989 | S. cerevisiae deletion strains, locus YNL209W, strain ssb2, stronger effect = lower value 0.993 | S. cerevisiae deletion strains, locus YNL233W, strain BNI4, stronger effect = lower value 1.01 | S. cerevisiae deletion strains, locus YNL248C, strain rpa49, stronger effect = lower value 1.01 | S. cerevisiae deletion strains, locus YNL250W, strain rad50, stronger effect = lower value 0.967 | S. cerevisiae deletion strains, locus YNL271C, strain bni1, stronger effect = lower value 0.987 | S. cerevisiae deletion strains, locus YNL298W, strain CLA4, stronger effect = lower value 0.97 | S. cerevisiae deletion strains, locus YNL307C, strain MCK1, stronger effect = lower value 0.976 | S. cerevisiae deletion strains, locus YNL322C, strain KRE1 (second series), stronger effect = lower value 0.981 | S. cerevisiae deletion strains, locus YNR049C, strain mso1, stronger effect = lower value 0.998 | S. cerevisiae deletion strains, locus YNR052C, strain pop2, stronger effect = lower value 0.98 | S. cerevisiae deletion strains, locus YOL006C, strain TOP1, stronger effect = lower value 1.02 | S. cerevisiae deletion strains, locus YOL012C, strain htz1 0.758 | S. cerevisiae deletion strains, locus YOL147C, strain pex11, stronger effect = lower value 0.975 | S. cerevisiae deletion strains, locus YOR001W, strain rrp6, stronger effect = lower value 0.965 | S. cerevisiae deletion strains, locus YOR061W, strain CKA2, stronger effect = lower value 0.987 | S. cerevisiae deletion strains, locus YOR069W, strain VPS5, stronger effect = lower value 0.989 | S. cerevisiae deletion strains, locus YOR070C, strain gyp1, stronger effect = lower value 1 | S. cerevisiae deletion strains, locus YOR080W, strain dia2, stronger effect = lower value 0.983 | S. cerevisiae deletion strains, locus YOR083W, strain WHI5, stronger effect = lower value 0.956 | S. cerevisiae deletion strains, locus YOR106W, strain vam3, stronger effect = lower value 0.979 | S. cerevisiae deletion strains, locus YOR136W, strain idh2, stronger effect = lower value 0.982 | S. cerevisiae deletion strains, locus YOR144C, strain elg1, stronger effect = lower value 0.979 | S. cerevisiae deletion strains, locus YOR184W, strain ser1, stronger effect = lower value 0.985 | S. cerevisiae deletion strains, locus YOR231W, strain MKK1, stronger effect = lower value 0.963 | S. cerevisiae deletion strains, locus YOR265W, strain rbl2, stronger effect = lower value 0.988 | S. cerevisiae deletion strains, locus YOR270C, strain vph1, stronger effect = lower value 0.965 | S. cerevisiae deletion strains, locus YOR290C, strain snf2, stronger effect = lower value 1.01 | S. cerevisiae deletion strains, locus YOR316C, strain cot1, stronger effect = lower value 0.97 | S. cerevisiae deletion strains, locus YPL051W, strain arl3, stronger effect = lower value 0.987 | S. cerevisiae deletion strains, locus YPL078C, strain atp4, stronger effect = lower value 0.945 | S. cerevisiae deletion strains, locus YPL106C, strain sse1, stronger effect = lower value 1 | S. cerevisiae deletion strains, locus YPL240C, strain hsp82, stronger effect = lower value 0.978 | S. cerevisiae deletion strains, locus YPL256C, strain CLN2, stronger effect = lower value 1.02 | S. cerevisiae deletion strains, locus YPR119W, strain clb2, stronger effect = lower value 0.981 | S. cerevisiae deletion strains, locus YPR141C, strain kar3, stronger effect = lower value 0.978 | S. cerevisiae deletion strains, locus YPR163C, strain tif3, stronger effect = lower value 0.974 | S. cerevisiae deletion strains, locus YPR167C, strain met16, stronger effect = lower value 0.978 | S. cerevisiae deletion strains, strain wtn01, stronger effect = lower value 0.964 | S. cerevisiae strains, strain wild type, stronger effect = lower value 0.996
